Results published in PubChem BioAssay AID1159580 (chemical genetic matrix, 2015).
Where “and” joins values, the source holds several entries; their conditions need not be identical. Identical values can stand only once. In all, about 5,500 compounds went through this assay and about 2,000 (36%) were called active. Roughly 18% stayed inconclusive and do not appear here. Rule as the data show it: active = normalized growth mostly below about 0.91 (no sharp cut-off); inconclusive = no clear call, values can overlap the other calls; inactive = mostly above about 0.92. The list shows a part of the results.

Assay: chemical genetic growth profiling, strain panel (AID 1159580);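 also: tested at 20 µM; growth read once vehicle control cultures reached saturation at 30 °C; 1 = growth at the plate median or of vehicle wells; lower values mean less growth of the strain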
Details: growth OD

Measured: normalized growth

CCOC(=O)C(C)(C)Oc1ccc(Cl)cc1
inactive: S. cerevisiae deletion strains, locus YJR075W, strain HOC1, hits give low values 1.01 and 0.998 | S. cerevisiae deletion strains, locus YKL009W, strain mrt4, hits give low values 1.02 | S. cerevisiae deletion strains, locus YKL068W, hits give low values 1 | S. cerevisiae deletion strains, locus YKL085W, strain MDH1 (second series), hits give low values 1.01 | S. cerevisiae deletion strains, locus YKL085W, strain MDH1, hits give low values 1.01 | S. cerevisiae deletion strains, locus YKL160W, strain elf1, hits give low values 0.98 | S. cerevisiae deletion strains, locus YKL190W, strain CNB1, hits give low values 1.01 | S. cerevisiae deletion strains, locus YKR001C, strain vps1, hits give low values 0.975 | S. cerevisiae deletion strains, locus YKR026C, strain gcn3, hits give low values 0.974 | S. cerevisiae deletion strains, locus YKR091W, strain srl3, hits give low values 0.978 | S. cerevisiae deletion strains, locus YLL001W, strain dnm1, hits give low values 0.987 | S. cerevisiae deletion strains, locus YLL026W, hits give low values 0.97 | S. cerevisiae deletion strains, locus YLL041C, strain sdh2, hits give low values 0.983 | S. cerevisiae deletion strains, locus YLR027C, strain aat2, hits give low values 0.994 | S. cerevisiae deletion strains, locus YLR039C, strain RIC1, hits give low values 0.986 | S. cerevisiae deletion strains, locus YLR058C, strain SHM2, hits give low values 1.01 | S. cerevisiae deletion strains, locus YLR102C, strain apc9, hits give low values 0.996 | S. cerevisiae deletion strains, locus YLR113W, strain HOG1, hits give low values 0.943 | S. cerevisiae deletion strains, locus YLR221C, strain rsa3, hits give low values 0.985 | S. cerevisiae deletion strains, locus YLR258W, strain gsy2, hits give low values 0.986 | S. cerevisiae deletion strains, locus YLR262C, strain YPT6 (second series), hits give low values 0.965 | S. cerevisiae deletion strains, locus YLR262C, strain YPT6, hits give low values 0.985 | S. cerevisiae deletion strains, locus YLR268W, strain sec22, hits give low values 1 | S. cerevisiae deletion strains, locus YLR320W, strain mms22, hits give low values 0.944 | S. cerevisiae deletion strains, locus YLR330W, strain CHS5, hits give low values 1 | S. cerevisiae deletion strains, locus YLR342W, strain FKS1 (second series), hits give low values 0.988 | S. cerevisiae deletion strains, locus YLR342W, strain FKS1, hits give low values 0.981 | S. cerevisiae deletion strains, locus YLR357W, strain rsc2, hits give low values 1 | S. cerevisiae deletion strains, locus YLR370C, strain arc18, hits give low values 0.983 | S. cerevisiae deletion strains, locus YLR371W, strain rom2, hits give low values 0.971 | S. cerevisiae deletion strains, locus YLR384C, strain iki3, hits give low values 0.969 | S. cerevisiae deletion strains, locus YLR418C, strain cdc73, hits give low values 0.985 | S. cerevisiae deletion strains, locus YML016C, strain PPZ1, hits give low values 1 | S. cerevisiae deletion strains, locus YML032C, strain rad52, hits give low values 0.992 | S. cerevisiae deletion strains, locus YML120C, strain ndi1, hits give low values 0.986 | S. cerevisiae deletion strains, locus YML124C, strain tub3, hits give low values 0.998 | S. cerevisiae deletion strains, locus YMR058W, strain fet3, hits give low values 0.987 | S. cerevisiae deletion strains, locus YMR078C, strain ctf18, hits give low values 0.999 | S. cerevisiae deletion strains, locus YMR125W, strain sto1, hits give low values 0.963 | S. cerevisiae deletion strains, locus YMR129W, hits give low values 0.994 | S. cerevisiae deletion strains, locus YMR205C, strain PFK2, hits give low values 0.934 | S. cerevisiae deletion strains, locus YMR223W, strain ubp8, hits give low values 0.996 | S. cerevisiae deletion strains, locus YMR231W, strain pep5, hits give low values 0.983 | S. cerevisiae deletion strains, locus YMR307W, strain GAS1, hits give low values 0.996 | S. cerevisiae deletion strains, locus YNL067W, strain RPL9B, hits give low values 1.01 | S. cerevisiae deletion strains, locus YNL071W, strain lat1, hits give low values 0.98 | S. cerevisiae deletion strains, locus YNL128W, strain TEP1, hits give low values 1.01 | S. cerevisiae deletion strains, locus YNL175C, strain NOP13, hits give low values 1.01 | S. cerevisiae deletion strains, locus YNL183C, strain NPR1, hits give low values 0.933 | S. cerevisiae deletion strains, locus YNL197C, strain WHI3, hits give low values 1.01 | S. cerevisiae deletion strains, locus YNL209W, strain ssb2, hits give low values 0.992 | S. cerevisiae deletion strains, locus YNL224C, strain SQS1, hits give low values 0.991 | S. cerevisiae deletion strains, locus YNL233W, strain BNI4, hits give low values 0.999 | S. cerevisiae deletion strains, locus YNL248C, strain rpa49, hits give low values 0.979 | S. cerevisiae deletion strains, locus YNL250W, strain rad50, hits give low values 1.02 | S. cerevisiae deletion strains, locus YNL271C, strain bni1, hits give low values 0.997 | S. cerevisiae deletion strains, locus YNL298W, strain CLA4, hits give low values 1 | S. cerevisiae deletion strains, locus YNL307C, strain MCK1, hits give low values 1 | S. cerevisiae deletion strains, locus YNL322C, strain KRE1 (second series), hits give low values 0.973 | S. cerevisiae deletion strains, locus YNL322C, strain KRE1, hits give low values 1.01 and 1 | S. cerevisiae deletion strains, locus YNR049C, strain mso1, hits give low values 0.985 | S. cerevisiae deletion strains, locus YNR052C, strain pop2, hits give low values 1 | S. cerevisiae deletion strains, locus YOL006C, strain TOP1, hits give low values 1.01 | S. cerevisiae deletion strains, locus YOL012C, strain htz1 0.891 | S. cerevisiae deletion strains, locus YOL147C, strain pex11, hits give low values 0.988 | S. cerevisiae deletion strains, locus YOR001W, strain rrp6, hits give low values 0.976 | S. cerevisiae deletion strains, locus YOR061W, strain CKA2, hits give low values 1.01 | S. cerevisiae deletion strains, locus YOR069W, strain VPS5, hits give low values 1 | S. cerevisiae deletion strains, locus YOR070C, strain gyp1, hits give low values 0.995 | S. cerevisiae deletion strains, locus YOR080W, strain dia2, hits give low values 0.97 | S. cerevisiae deletion strains, locus YOR083W, strain WHI5 (second series), hits give low values 1.03 | S. cerevisiae deletion strains, locus YOR083W, strain WHI5, hits give low values 0.982 | S. cerevisiae deletion strains, locus YOR106W, strain vam3, hits give low values 0.999 | S. cerevisiae deletion strains, locus YOR136W, strain idh2, hits give low values 1 | S. cerevisiae deletion strains, locus YOR144C, strain elg1, hits give low values 0.995 | S. cerevisiae deletion strains, locus YOR184W, strain ser1, hits give low values 0.943 | S. cerevisiae deletion strains, locus YOR231W, strain MKK1, hits give low values 0.94 | S. cerevisiae deletion strains, locus YOR265W, strain rbl2, hits give low values 0.991 | S. cerevisiae deletion strains, locus YOR270C, strain vph1, hits give low values 0.987 | S. cerevisiae deletion strains, locus YOR290C, strain snf2, hits give low values 0.976 | S. cerevisiae deletion strains, locus YOR316C, strain cot1, hits give low values 0.997 | S. cerevisiae deletion strains, locus YPL051W, strain arl3, hits give low values 0.984 | S. cerevisiae deletion strains, locus YPL055C, strain LGE1, hits give low values 0.999 | S. cerevisiae deletion strains, locus YPL078C, strain atp4, hits give low values 0.985 | S. cerevisiae deletion strains, locus YPL106C, strain sse1, hits give low values 0.951 | S. cerevisiae deletion strains, locus YPL240C, strain hsp82, hits give low values 0.988 | S. cerevisiae deletion strains, locus YPL241C, strain CIN2, hits give low values 0.997 | S. cerevisiae deletion strains, locus YPL256C, strain CLN2, hits give low values 0.923 | S. cerevisiae deletion strains, locus YPR119W, strain clb2, hits give low values 0.993 | S. cerevisiae deletion strains, locus YPR141C, strain kar3, hits give low values 0.992 | S. cerevisiae deletion strains, locus YPR163C, strain tif3, hits give low values 0.995 | S. cerevisiae deletion strains, locus YPR167C, strain met16, hits give low values 1 | S. cerevisiae deletion strains, strain wtn01, hits give low values 0.993 | S. cerevisiae strains, strain wild type, hits give low values 1
